Data: PubChem BioAssay AID504734 (The Scripps Research Institute Molecular Screening Center, 2011)
In all, about 340,000 compounds went through this assay and about 730 (0.21%) were called active.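 Rule for the calls: active = inhibition above the mean over all tested compounds plus 3 SD (cut at about 21% in these data); inactive = the rest.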 The sample as a whole holds a higher share of actives than the screen did.

biological target: Toll-like receptor 9 (Homo sapiens) + Myeloid differentiation primary response protein MyD88 (Homo sapiens) (UniProt Q9NR96+Q99836); assay: disruptors of TLR9 binding to MyD88 – cell-based, CHO, BLA complementation, fluorescence, primary screen (AID 504734); conditions: CHO BLA complementation TLR9-MyD88, CCF4 FRET ratio; at 4.98 µM; hits give high values;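 note: 0% = DMSO only wells and 100% = clavulanate BLA inhibitor control wells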
Sequence (Q99836 whole entry, looked up): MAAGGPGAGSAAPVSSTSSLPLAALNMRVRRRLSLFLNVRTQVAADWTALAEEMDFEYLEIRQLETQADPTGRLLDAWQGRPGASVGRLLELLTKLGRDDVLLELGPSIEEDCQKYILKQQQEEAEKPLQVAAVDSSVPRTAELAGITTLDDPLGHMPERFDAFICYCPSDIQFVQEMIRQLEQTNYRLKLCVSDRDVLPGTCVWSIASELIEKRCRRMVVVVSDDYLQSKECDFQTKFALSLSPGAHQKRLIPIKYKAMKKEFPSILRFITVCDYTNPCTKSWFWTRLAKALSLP
Sequence (Q9NR96 whole entry, looked up): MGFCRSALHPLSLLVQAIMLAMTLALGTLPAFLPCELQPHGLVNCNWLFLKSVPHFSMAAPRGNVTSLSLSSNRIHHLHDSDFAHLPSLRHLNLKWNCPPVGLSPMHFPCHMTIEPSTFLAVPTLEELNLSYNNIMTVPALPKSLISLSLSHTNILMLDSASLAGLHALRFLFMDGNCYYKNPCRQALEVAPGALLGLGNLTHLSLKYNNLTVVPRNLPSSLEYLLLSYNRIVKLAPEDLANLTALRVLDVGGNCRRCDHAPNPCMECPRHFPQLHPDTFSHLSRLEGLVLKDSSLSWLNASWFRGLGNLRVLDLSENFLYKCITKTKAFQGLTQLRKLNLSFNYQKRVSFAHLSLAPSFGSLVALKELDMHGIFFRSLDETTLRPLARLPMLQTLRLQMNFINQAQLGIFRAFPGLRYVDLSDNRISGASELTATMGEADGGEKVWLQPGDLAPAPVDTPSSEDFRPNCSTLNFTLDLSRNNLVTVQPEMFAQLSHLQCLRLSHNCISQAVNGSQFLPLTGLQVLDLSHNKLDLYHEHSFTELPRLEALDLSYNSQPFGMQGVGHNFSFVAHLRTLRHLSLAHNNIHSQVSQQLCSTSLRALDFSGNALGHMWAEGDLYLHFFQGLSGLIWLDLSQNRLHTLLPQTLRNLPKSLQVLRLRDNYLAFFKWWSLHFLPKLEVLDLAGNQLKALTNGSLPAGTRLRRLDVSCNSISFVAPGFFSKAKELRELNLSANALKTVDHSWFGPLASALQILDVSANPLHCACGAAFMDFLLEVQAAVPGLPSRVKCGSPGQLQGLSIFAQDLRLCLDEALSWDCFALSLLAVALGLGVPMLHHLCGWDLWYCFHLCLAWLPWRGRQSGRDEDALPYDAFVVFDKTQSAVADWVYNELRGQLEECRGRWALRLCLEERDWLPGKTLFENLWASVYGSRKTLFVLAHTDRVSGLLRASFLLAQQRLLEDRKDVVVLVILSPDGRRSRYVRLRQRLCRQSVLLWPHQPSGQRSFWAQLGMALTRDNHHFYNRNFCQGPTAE

inhibition, active:
COc1ccc(-c2nc3cnccn3c2NC2CCCCC2)cc1-c1cccc(Cl)c1 40.9%, O=C1NC(=O)C2C1C(c1ccc([N+](=O)[O-])cc1)=NN2Cc1ccccc1 (stereo not given) 27.8%, Oc1ccc2ccc3cccc[n+]3c2c1 30.4%, COc1ccc(NC(=O)/C(Cl)=C(/Cl)S(=O)Cc2ccc(C)cc2)cn1 (stereo not given) 36.2%, O=C(CCN1C(=O)c2ccccc2C1=O)NNC(=O)c1ccc(Cl)cc1Cl 29.1%, NS(=O)(=O)c1ccc(NC(=O)COC(=O)c2c3c(nc4ccccc24)/C(=C\c2ccc4c(c2)OCO4)CCC3)cc1 25.9%, COc1ccccc1N1N=C(c2cccs2)CC1c1ccccc1 (stereo not given) 38.6%, COc1cc(/C=C(\C#N)c2nc3c(s2)CC(C)CC3)ccc1O (stereo not given) 21.5%, COc1ccc(-c2cc(C(F)(F)F)nc(S(C)(=O)=O)n2)cc1OC 27.6%, CN(O)C(=S)c1ccccc1 21.8%

inhibition, inactive:
COc1ccc(-c2c(C#N)cnc(C)c2C)c(O)c1OC -8.05%, Cc1cc(C)c2c(=O)n3c(nc2c1)C(CC(C)C)NC(=O)c1cc2ccccc2cc1-3 (stereo not given) 9.57%, O=C(NCCN1CCOCC1)C1CCN(S(=O)(=O)c2ccccc2)CC1 -8.07%, CC1(C)CCc2nc(SCc3ccccc3)c(C#N)cc2C1 -6.7%, COc1ccccc1NC(=O)C(CC(=O)O)Cc1cc(C)cc(C)c1 (stereo not given) 1.3%, Cc1ccccc1OCCOc1ccc([N+](=O)[O-])cc1/C=N/n1cnnc1 -3.95%, Cc1ccc(-c2ccc(CN3C(C(C)C)C(=O)N(Cc4cn(CCC5OCCCO5)nn4)CCS3(=O)=O)cc2)cc1 (stereo not given) -5.52%, O=C(NCCc1cccc(F)c1)C1CC(O)CN1C(=O)Nc1ccccc1 (stereo not given) -5.73%, O=Cc1cn(-c2ccccc2)nc1-c1ccccn1 -5.05%, Cc1ccc(Cc2c(-c3ccc(C)cc3)nc3c4ccccc4ccn23)cc1 0.71%, COc1ccc(-c2cc(-c3ccc(N)cc3)nc(N)c2C#N)cc1OC -1.14%, CN1OC[C@@H]2CN[C@H](c3ccc(-c4ccccc4)cc3)C[C@@H]21 8.78%, C[C@@H]1CN([C@@H](C)CO)C(=O)CCCn2nncc2CO[C@H]1CN(C)Cc1ccc(C(F)(F)F)cc1 -8.49%, CC(OC(=O)c1ccc(NC(=O)CC#N)cc1)C(=O)Nc1ccc(S(=O)(=O)N2CCCC2)cc1 (stereo not given) 0.94%, CCOC(=O)C=Cc1ccc(C(=O)OCC)[nH]1 5.14%, CN(Cc1ccccc1)C(=O)CCC1CCN(C(=O)c2ccco2)CC1 0.05%, C[C@H](CO)N1C[C@H](C)[C@H](CN(C)C(=O)c2ccncc2)OCc2ccccc2-c2c(n(C)c3ccccc23)C1=O 7.41%, CC1C(=O)N(Cc2cn(Cc3ccco3)nn2)CCS(=O)(=O)N1Cc1ccc(-c2cccc(CO)c2)cc1 (stereo not given) -1.07%, Cc1cc(Nc2ccc(C)c(C)c2)n2ncnc2n1 -6.42%, Clc1ccc2c(c1)C1=C(C(c3ccncc3)O2)C(c2ccc(Br)cc2)n2ncnc2N1 (stereo not given) -8.31%, O=C(O)COc1ccc(/C=N/O)cc1Br 7.44%, C[C@H](CO)N1C[C@H](C)[C@@H](CN(C)C(=O)c2cnccn2)Oc2ncc(Br)cc2C1=O -6.82%, NC(=O)c1ccc(NC(=O)COC(=O)c2c3c(nc4ccccc24)/C(=C\c2ccc4c(c2)OCO4)CCC3)cc1 8.83%, COc1cc(C=NC2CCCCC2)ccc1O -10.8%, CCc1ccccc1NC(=O)CN1CCN(C(=O)c2cc(C3CC3)nn2-c2ccccc2)CC1 -43.9%, Cc1[nH]c2ccccc2c1C(=O)C(=O)NCc1nnnn1-c1cccc(F)c1 7.75%, CCOC(=O)c1cc(-c2sc(NC(=O)c3ccccc3)nc2C)n(CCO)n1 2.6%, Cc1ccc(S(=O)(=O)N2C[C@]3(O)C[C@@H]4C(=O)N(c5ccccc5)C(=O)[C@@H]4C[C@]3(OC(=O)NC3CC3)C2)cc1 -0.67%, COc1ccc([C@H]2N[C@]3(CCCN(Cc4ccco4)C3=O)[C@H]3C(=O)N(C)C(=O)[C@@H]23)cc1 -4.25%, O=C1CCC(C(=O)OCC(=O)Nc2ccc(OC(F)F)cc2)=NN1 -4.91%, CNC(=O)C1CN(C(=O)c2cccc(S(=O)(=O)N3CCc4ccccc43)c2)c2ccccc2O1 (stereo not given) 2.33%, COc1cc(C(=O)N2CCN(C)CC2)cc(OC)c1OC 8.16%, Cc1ccc(C(=O)N2CCCc3ccccc32)c(Cl)c1 -5.91%, Cc1ccn(CC(=O)NC2CCCN(Cc3ccccc3F)C2)n1 (stereo not given) 9%, C[C@H]1CN([C@@H](C)CO)C(=O)CCCn2cc(nn2)CO[C@@H]1CN(C)S(=O)(=O)c1cccc(C#N)c1 -7.52%, Cc1ccc(S(=O)(=O)N2C[C@@H](C)[C@]3(C2)[C@H](O)[C@H](OC(=O)NCc2ccccc2)C[C@H]2C(=O)N(c4ccccc4)C(=O)[C@H]23)cc1 -1.46%, C[n+]1ccc(C(=O)NCc2ccccc2)cc1 -10.2%, CC(=O)COc1ccc2c(-c3ccccc3)cc(=O)oc2c1 3.27%, O=[N+]([O-])c1cccc(/C=N/Nc2ncc(Br)cn2)c1 -10.4%, Cn1ncc([N+](=O)[O-])c1C(=O)Nc1cc(Cl)ccc1Cl -11.5%, O=S(=O)(c1cccc(C(F)(F)F)c1)N1c2ccccc2-n2cccc2C1c1cccnc1 (stereo not given) 2.97%, CCOc1ccc(/C=C(/C#N)c2nnc(N3CCOCC3)n2-c2ccccc2)cc1OC 3.43%, CCOC(=O)c1c(NC(=S)SC)sc(C(=O)N2CCc3ccccc3C2)c1C -0.74%, CC1=C(C(=O)OC2CCCCC2)C(c2cccnc2)n2ncnc2N1 (stereo not given) -0.13%, Cn1nc(N)c2ncc(C(Cl)(Cl)Cl)nc21 -17.4%
